# Inconclusive results are not listed. The source made the active and inactive calls. How the source made its calls, unless noted: active means hit-call score of the fitted dose curve at least 0.9, where 1 is the maximum; inconclusive means response in the unintended direction; inactive means score below 0.9.
# What was measured:
# [1] = TOX21_PR_LUC_Followup_Antagonist_viability: Viability Assessment in the Tox21 HEK293 Progesterone Receptor (PR) Antagonism Luciferase Follow-Up Assay (AID 2283940)
# In short: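 Multiplexed viability counter-screen: after 5 days in charcoal-stripped-FBS medium, HEK293-PR-A-luc cells are plated, pinned with DMSO-dissolved compounds for 16 h at 37C, and ATP content is quantified luminescently via CellTiter-Glo.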
# [2] = CCTE_Harrill_HTTr_Viability_DMEM_6hr: (Pilot) CCTE's 6-hour Cell Viability Assessment for the High-Throughput Transcriptomics (HTTr) Platform, in MCF-7 cells cultured in DMEM + 10% fetal bovine serum, Harrill Lab (AID 2283973; active means hit-call score of the fitted dose curve at least 0.9, where 1 is the maximum; inactive means score below 0.9)
# In short: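 MCF-7 cells in DMEM + 10% FBS, eight-point dilution series, 6 h exposure. Membrane integrity by propidium iodide exclusion with high-content imaging; bidirectional fit versus DMSO.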
# [3] = CCTE_Harrill_HTTr_Viability_DMEM_12hr: (Pilot) CCTE's 12-hour Cell Viability Assessment for the High-Throughput Transcriptomics (HTTr) Platform, in MCF-7 cells cultured in DMEM + 10% fetal bovine serum, Harrill Lab (AID 2283974; active means hit-call score of the fitted dose curve at least 0.9, where 1 is the maximum; inactive means score below 0.9)
# In short: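 MCF-7 cells in DMEM + 10% FBS exposed 12 h to an eight-point dilution series; membrane integrity scored by propidium iodide exclusion with high-content imaging, bidirectional fitting versus DMSO.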
# [4] = CCTE_Harrill_HTTr_Viability_DMEM_24hr: (Pilot) CCTE's 24-hour Cell Viability Assessment for the High-Throughput Transcriptomics (HTTr) Platform, in MCF-7 cells cultured in DMEM + 10% fetal bovine serum, Harrill Lab (AID 2283975; active means hit-call score of the fitted dose curve at least 0.9, where 1 is the maximum; inactive means score below 0.9)
# In short: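 MCF-7 cells in DMEM with 10% FBS exposed for 24 hours to an eight-point dilution series. Membrane integrity by propidium iodide exclusion with high content imaging; bidirectional fit against DMSO.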
# [5] = CCTE_Harrill_HTTr_Viability_PRF_DMEM_6hr: (Pilot) CCTE's 6-hour Cell Viability Assessment for the High-Throughput Transcriptomics (HTTr) Platform, in MCF-7 cells cultured phenol red-free DMEM + 10% charcoal-stripped fetal bovine serum, Harrill Lab (AID 2283976; active means hit-call score of the fitted dose curve at least 0.9, where 1 is the maximum; inactive means score below 0.9)
# In short: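 MCF-7 cells in phenol red-free DMEM with 10% charcoal-stripped FBS exposed 6 hours to an eight-point dilution series. Propidium iodide exclusion imaged; curves fitted bidirectionally against DMSO.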
# [6] = CCTE_Harrill_HTTr_Viability_PRF_DMEM_12hr: (Pilot) CCTE's 12-hour Cell Viability Assessment for the High-Throughput Transcriptomics (HTTr) Platform, in MCF-7 cells cultured in phenol red-free DMEM + 10% charcoal-stripped fetal bovine serum, Harrill Lab (AID 2283977; active means hit-call score of the fitted dose curve at least 0.9, where 1 is the maximum; inactive means score below 0.9)
# In short: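 MCF-7 cells in phenol red-free DMEM with 10% charcoal-stripped FBS exposed 12 hours to an eight-point dilution series. Viability assessed by high-content imaging of propidium iodide exclusion; bidirectional fit versus DMSO.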
# [7] = CCTE_Harrill_HTTr_Viability_PRF_DMEM_24hr: (Pilot) CCTE's 24-hour Cell Viability Assessment for the High-Throughput Transcriptomics (HTTr) Platform, in MCF-7 cells cultured in phenol red-free DMEM + 10% charcoal-stripped fetal bovine serum, Harrill Lab (AID 2283980; active means hit-call score of the fitted dose curve at least 0.9, where 1 is the maximum; inactive means score below 0.9)
# In short: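 MCF-7 cells in phenol red-free DMEM with 10% charcoal-stripped FBS, eight-point dilution series, 24 h exposure. Membrane integrity by propidium iodide exclusion with high content imaging; bidirectional fit vs DMSO.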
# [8] = CCTE_Harrill_HTTr_Apoptosis_DMEM_6hr: (Pilot) CCTE's 6-hour Apoptosis Assessment for the High-Throughput Transcriptomics (HTTr) Platform, in MCF-7 cells cultured in DMEM + 10% fetal bovine serum, Harrill Lab (AID 2283981; active means hit-call score of the fitted dose curve at least 0.9, where 1 is the maximum; inactive means score below 0.9)
# In short: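 Caspase-3/7 activation read by high content imaging with CellEvent Caspase 3/7 Green in MCF-7 cells (DMEM + 10% FBS), 6 h after dosing; eight-point dilution series. Bidirectional fitting relative to DMSO baseline.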
# [9] = CCTE_Harrill_HTTr_Apoptosis_DMEM_12hr: (Pilot) CCTE's 12-hour Apoptosis Assessment for the High-Throughput Transcriptomics (HTTr) Platform, in MCF-7 cells cultured in DMEM + 10% fetal bovine serum, Harrill Lab (AID 2283982; active means hit-call score of the fitted dose curve at least 0.9, where 1 is the maximum; inactive means score below 0.9)
# In short: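 MCF-7 cells in DMEM + 10% FBS, exposed 12 h to an eight-point dilution series; caspase-3/7 activation imaged with CellEvent Green. Bidirectional fit versus DMSO.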
# [10] = CCTE_Harrill_HTTr_Apoptosis_DMEM_24hr: (Pilot) CCTE's 24-hour Apoptosis Assessment for the High-Throughput Transcriptomics (HTTr) Platform, in MCF-7 cells cultured in DMEM + 10% fetal bovine serum, Harrill Lab (AID 2283983; active means hit-call score of the fitted dose curve at least 0.9, where 1 is the maximum; inactive means score below 0.9)
# In short: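 MCF-7 cells in DMEM + 10% FBS, eight-point dilution series, 24 h exposure. Caspase-3/7 activation imaged by high-content imaging with CellEvent Caspase 3/7 Green. Bidirectional curve fitting against DMSO baseline.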
# [11] = TOX21_PR_LUC_Followup_Agonist_viability: Viability Assessment in the Tox21 HEK293 Progesterone Receptor (PR) Agonism Luciferase Follow-Up Assay (AID 2283941);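 further: loss of signal means cytotoxicity so actives lower viability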
# In short: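 Cells were kept 5 days in charcoal-stripped serum medium before plating HEK293-PR-A-luc at 3,000 cells/well. After 5 h they received DMSO-dissolved compound and incubated 16 h at 37C. Viability was taken from CellTiter-Glo ATP luminescence.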
# THRA (gene 7067) = THRA (gene 7067) (UniProt P10827); experiment: TOX21_TRA_COA_Agonist_Followup_ratio: Tox21 Thyroid Hormone Receptor alpha Agonism through Coactivator Recruitment Follow-Up Assay, Ratio (AID 2283948; active means hit-call score of the fitted dose curve at least 0.9, where 1 is the maximum; inactive means score below 0.9)
# In short: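 Cell-free TR-FRET coactivator recruitment: GST-tagged TRα LBD (2.5 nM) with 0.10% BSA was incubated with compound, then fluorescein-SRC-2 peptide (200 nM) and Tb-anti-GST antibody (2 nM) added. 520:495 nm ratio normalized to DMSO (0%) and T3 (100%).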
# THRB (gene 7068) [12] = biological target: THRB (gene 7068) (UniProt P10828); experiment: TOX21_TRB_BLA_Agonist_Followup_ratio: Tox21 Thyroid Hormone Receptor beta Agonism Beta-lactamase (BLA) Follow-Up Assay, Ratio (AID 2283954)
# In short: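 Human TRβ LBD–GAL4 DBD fusion in GeneBLAzer UAS-bla HEK293T cells; 11 concentrations in triplicate, 18 h at 37°C/5% CO2, T3 as agonist control. CCF4-AM substrate 2 h at room temperature; 460:530 nm ratio fitted for gain of signal versus DMSO.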
# THRB (gene 7068) [13] = biological target: THRB (gene 7068) (UniProt P10828); experiment: TOX21_TRB_COA_Agonist_Followup_ratio: Tox21 Thyroid Hormone Receptor beta Agonism through Coactivator Recruitment Follow-Up Assay, Ratio (AID 2283963; active means hit-call score of the fitted dose curve at least 0.9, where 1 is the maximum; inactive means score below 0.9)
# In short: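 Cell-free TR-FRET coactivator recruitment: GST-tagged TRβ LBD (5.0 nM) with 0.10% BSA incubated with compound, then fluorescein-SRC-2 peptide (200 nM) and Tb-anti-GST antibody (2 nM) added. 520:495 nm ratio normalized to DMSO (0%) and T3 (100%).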
# [14] = biological target: Retinoic acid receptor RXR-alpha (Homo sapiens) (UniProt P19793); experiment: TOX21_TR_RXR_BLA_Agonist_Followup_ratio: Tox21 Thyroid Hormone Receptor beta Retinoid X Receptor alpha (RXRa) Agonism Beta-lactamase (BLA) Follow-Up Assay, Ratio (AID 2283968)
# In short: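 HEK293T RXRa-bla, qHTS; cpd 11-pt conc. in triplicate, 16 h 37C/5% CO2; CCF4-AM 2 h RT; ratio 460:530 nm; agonist direction vs DMSO; 9-cis retinoic acid as positive control.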
# [15] = TOX21_TR_RXR_BLA_Agonist_Followup_viability: Viability Assessment in the Tox21 Thyroid Hormone Receptor beta Retinoid X Receptor alpha (RXRa) Agonism Beta-lactamase (BLA) Follow-Up Assay (AID 2283970)
# In short: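 Cells: HEK293T RXRa-UAS-bla, 2,500/well; medium phenol red-free DMEM + 2% charcoal-stripped FBS; 16h, 37C/5% CO2; qHTS concentration series. Read: CellTiter-Glo luminescence (ATP); bidirectional fit, DMSO = baseline.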
# [16] = biological target: Thyroid hormone receptor alpha (Rattus norvegicus) + Thyroid hormone receptor beta (Rattus norvegicus) (UniProt P18113+P63059); experiment: TOX21_TR_LUC_GH3_Antagonist_Followup: Tox21 GH3 Thyroid Hormone Receptor Antagonism Luciferase Follow-Up Assay (AID 2283942)
# In short: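 Confirmatory qHTS, antagonist mode: T3 (1.0 nM final) + test cpd, 15 conc, 92 uM–5nM final, GH3 rat pituitary line, 24 h, 37C. Luc reporter, RLU vs DMSO.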
# [17] = TOX21_TRB_BLA_Antagonist_Followup_viability: Viability Assessment in the Tox21 Thyroid Hormone Receptor beta Antagonism Beta-lactamase (BLA) Follow-Up Assay (AID 2283961)
# In short: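 ATP-based CellTiter-Glo luminescence (30 min, room temperature) run in the same wells as the TRβ-bla readout. Cells: GeneBLAzer HEK293T expressing GAL4-TRβ LBD, exposed 18 h at 37C to compounds at 11 concentrations in triplicate, stripped-serum medium.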
# [18] = biological target: Retinoic acid receptor RXR-alpha (Homo sapiens) (UniProt P19793); experiment: TOX21_TR_RXR_BLA_Antagonist_Followup_ratio: Tox21 Thyroid Hormone Receptor beta Retinoid X Receptor alpha (RXRa) Antagonism Beta-lactamase (BLA) Follow-Up Assay, Ratio (AID 2283972)
# In short: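 After 5 h attachment at 37C, HEK293T RXRa-bla cells (2,500/well, 2% charcoal-stripped FBS, no phenol red) received compounds at 11 concentrations in triplicate for 16 h. Beta-lactamase read as 460:530 nm ratio after 2 h RT substrate loading.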
# [19] = TOX21_TR_RXR_BLA_Antagonist_Followup_viability: Viability Assessment in the Tox21 Thyroid Hormone Receptor beta Retinoid X Receptor alpha (RXRa) Antagonism Beta-lactamase (BLA) Follow-Up Assay (AID 2283979)
# In short: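 Follow-up compounds (11 concentrations, triplicate) were incubated 16 h at 37C/5% CO2 with HEK293T RXRa-bla cells seeded at 2,500/well in charcoal-stripped-serum medium. ATP content by CellTiter-Glo luminescence gave viability; curves fitted in both directions against DMSO.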
# THRB (gene 7068), sequence (P10828 whole entry, looked up, the tested form may be a part): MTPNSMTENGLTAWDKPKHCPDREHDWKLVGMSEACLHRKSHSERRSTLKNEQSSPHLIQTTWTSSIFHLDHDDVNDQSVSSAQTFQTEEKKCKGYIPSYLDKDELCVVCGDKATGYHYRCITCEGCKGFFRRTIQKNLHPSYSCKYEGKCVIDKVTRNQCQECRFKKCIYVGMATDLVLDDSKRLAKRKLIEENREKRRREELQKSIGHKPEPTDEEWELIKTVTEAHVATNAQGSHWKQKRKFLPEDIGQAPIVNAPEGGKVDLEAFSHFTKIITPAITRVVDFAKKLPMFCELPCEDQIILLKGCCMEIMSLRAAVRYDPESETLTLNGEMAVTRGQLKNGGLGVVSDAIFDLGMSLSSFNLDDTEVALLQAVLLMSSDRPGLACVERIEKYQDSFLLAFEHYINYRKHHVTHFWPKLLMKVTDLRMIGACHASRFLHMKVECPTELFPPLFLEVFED
# Retinoic acid receptor RXR-alpha (Homo sapiens), sequence (P19793 whole entry, looked up): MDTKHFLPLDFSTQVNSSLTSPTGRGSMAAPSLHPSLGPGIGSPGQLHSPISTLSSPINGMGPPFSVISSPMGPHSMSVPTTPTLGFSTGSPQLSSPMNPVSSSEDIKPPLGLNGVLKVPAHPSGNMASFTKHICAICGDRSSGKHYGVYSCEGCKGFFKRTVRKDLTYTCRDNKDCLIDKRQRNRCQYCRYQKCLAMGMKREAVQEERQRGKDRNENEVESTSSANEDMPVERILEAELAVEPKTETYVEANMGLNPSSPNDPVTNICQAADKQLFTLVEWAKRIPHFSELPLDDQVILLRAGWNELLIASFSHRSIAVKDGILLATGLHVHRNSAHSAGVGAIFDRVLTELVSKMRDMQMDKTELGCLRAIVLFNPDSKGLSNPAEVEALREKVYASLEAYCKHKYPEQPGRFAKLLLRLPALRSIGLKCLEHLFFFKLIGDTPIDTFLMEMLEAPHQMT
# THRA (gene 7067), sequence (P10827 whole entry, looked up, the tested form may be a part): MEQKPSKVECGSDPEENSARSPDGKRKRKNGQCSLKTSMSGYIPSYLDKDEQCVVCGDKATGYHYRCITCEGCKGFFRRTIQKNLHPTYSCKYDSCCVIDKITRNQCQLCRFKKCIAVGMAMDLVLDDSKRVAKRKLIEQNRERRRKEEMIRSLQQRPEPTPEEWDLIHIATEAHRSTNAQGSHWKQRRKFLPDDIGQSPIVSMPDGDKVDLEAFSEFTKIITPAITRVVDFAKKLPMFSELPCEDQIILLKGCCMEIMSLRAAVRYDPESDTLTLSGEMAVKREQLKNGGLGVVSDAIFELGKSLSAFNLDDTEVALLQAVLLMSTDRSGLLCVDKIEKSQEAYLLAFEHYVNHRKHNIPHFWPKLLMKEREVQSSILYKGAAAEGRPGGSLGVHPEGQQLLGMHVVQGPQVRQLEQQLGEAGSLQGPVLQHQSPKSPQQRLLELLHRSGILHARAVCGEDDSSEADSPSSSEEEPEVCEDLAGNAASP
smiles,measurement,setting,value
Oc1ccc2ccccc2c1N=Nc1ccccc1,outcome,[1],inactive
CCOC(=O)C(C)(C)Oc1ccc(Cl)cc1,outcome,[2],inactive
same,outcome,[3],inactive
same,outcome,[4],inactive
same,outcome,[5],inactive
same,outcome,[6],inactive
same,outcome,[7],inactive
same,outcome,[8],inactive
same,outcome,[9],inactive
same,outcome,[10],inactive
CCOc1ccc2c(c1)C(C)=CC(C)(C)N2,outcome,[11],inactive
CCCCCCCCCCC,outcome,THRA (gene 7067),inactive
same,outcome,THRB (gene 7068) [12],inactive
same,outcome,THRB (gene 7068) [13],inactive
same,outcome,[14],inactive
same,outcome,[15],inactive
Cc1cc(NC(=O)C(=O)O)cc(C)c1Oc1ccc(O)c2c1CCC2,AC50,THRA (gene 7067),3.53 nM (active)
same,AC50,THRB (gene 7068) [12],84.8 nM (active)
same,AC50,THRB (gene 7068) [13],2.27 nM (active)
same,AC50,[14],21600 nM (active)
CCc1c(C(=O)NN2CCCCC2)nn(-c2ccc(Cl)cc2Cl)c1-c1ccc(Br)cc1,outcome,[1],inactive
C[C@]12C=CC(=O)C=C1CC[C@@H]1[C@@H]2C(=O)C[C@@]2(C)[C@H]1CC[C@]2(O)C(=O)CO,outcome,[1],inactive
same,outcome,[11],inactive
Oc1ccc2c(c1)OC[C@@H](N1CCC(O)(c3ccc(F)cc3)CC1)[C@H]2O,outcome,[1],inactive
same,outcome,[11],inactive
Nc1nc(N)c2nc(CNc3ccc(C(=O)N[C@@H](CCC(=O)O)C(=O)O)cc3)cnc2n1,outcome,[16],inactive
same,outcome,[17],inactive
same,outcome,[18],inactive
same,outcome,[19],inactive
O=c1[nH]cc(F)c(=O)[nH]1,outcome,[19],inactive

# Source: PubChem BioAssay (EPA / NIEHS)
